Measured values from the supplement of paper PMC3334620.
The full ranking holds about 33,000 sequences; the median of “E-score (-0.5 to 0.5)” is about -8e-05, and the highest 2% start at about 0.23. For the sample, the highest values were picked, then their nearest neighbours and some sequences at random.

These sequences were tested against T1, Nrg2 (UniProt P38082) (assay: PBM E-score (8-mer binding enrichment) (E-score (-0.5 to 0.5)); higher = stronger / more preferred TF binding). Details: protein concentration: 100 nM; construct: GST-full length.
T1 sequence: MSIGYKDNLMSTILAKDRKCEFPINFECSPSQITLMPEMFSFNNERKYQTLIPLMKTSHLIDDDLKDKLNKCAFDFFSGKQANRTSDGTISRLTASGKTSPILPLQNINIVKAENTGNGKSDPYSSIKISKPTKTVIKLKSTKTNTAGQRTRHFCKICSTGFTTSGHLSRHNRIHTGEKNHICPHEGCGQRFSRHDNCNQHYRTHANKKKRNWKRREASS
Outline: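 Each ungapped eight-base word and its reverse complement, pooled, received an E-score from the Universal PBM Analysis Suite. Underlying scans, normalised with masliner, recorded fluorescent anti-GST bound to GST-tagged yeast transcription factors. These were applied at about 100-200 nM to universal all-10-mer Agilent arrays double-stranded by primer extension.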

Sequence	PBM E-score
AGCAAAGG	0.0268
ATACCCTC	0.0223
TCATTAAA	0.35
ACCCCTGA	0.297
AATGACGG	0.125
CCCTGTAC	0.208
AAACCGCA	-0.0776
AAGAGAAA	0.0319
AATTAGTA	0.23
ATTATGCG	0.266
GCAAAACC	0.0964
ACCCGCGT	-0.119
TTAGTAAA	0.169
ATCTGCGG	0.229
GTCTTGCA	0.0101
AGTAGATC	-0.0113
CGAAGACG	-0.0796
CAGCAGCC	0.0863
TACATACA	0.199
AGCTATAC	-0.101
TACGGATA	0.0194
TACTTCGA	0.23
ATAAGAAT	0.135
TACCCTCA	0.00099
ATACATAT	0.235
AACCCTAG	0.0468

Sequence	PBM E-score
GACTCTCA	-0.0326
TATCAACA	0.0479
AGTAATAT	0.137
ATTAACCG	0.107
CCCTGCCC	-0.1
GAGACCAA	0.241
GAAATGCA	0.055
ACGGCGCG	0.214
CGCTAGCC	-0.255
ATAAACCA	-0.0416
AAGATATC	0.149
ACCGCCAC	-0.117
CCCTGGAA	0.0405
CCGCCAGA	-0.0239
AGGCTTTG	-0.058
AGGGACCT	0.382
CTAACCCA	-0.00624
AGGGTTCC	0.189
ATGAGAGC	0.00785
ATTTCGAG	0.14
AACGGCAA	0.156
AATTTGAC	0.127
GTGAACGA	-0.00481
CGCTTGAA	0.263
CGCCCTAA	-0.171
AAAATATA	0.00189

Sequence	PBM E-score
AGACGCTA	-0.138
AACATAAA	-0.0006
GGCCCTTA	0.185
AAAGATAC	0.232
ATTCATAG	0.155
ACAACAGA	-0.0576
ACATATAA	0.211
ATGGAATC	0.267
GACCCTGC	0.331
ATAGGAAC	-0.0698
CGTGAATA	0.17
AATTTATA	0.201
CACCCTGG	0.0652
GATATCGA	0.0243
CATCCGAA	0.168
CCGCGGTA	0.119
CCCCCCGC	-0.359
ATCGATAC	0.133
ATCTGAGG	0.0579
GATTATAC	0.235
ATGCGCGG	0.121
GGCCGCCA	0.0869
CTTCATAC	0.112
GCCACGGA	-0.0858
CTATCTAC	0.00786
CGCGCGCA	0.296

Sequence	PBM E-score
AAAGAGGC	-0.228
ATTCGTTA	0.165
TTAACAAA	0.094
CGGCCGCA	0.0157
ATCAACCC	0.297
ACGGAAAC	-0.0771
CAGTGAAC	0.248
TAGAGCGA	-0.079
AGCGCGAC	0.12
CTTAACAC	0.0347
ACTTCGAC	-0.0444
GTACGAGA	0.0861
GGAAGCAA	-0.0162
CAAGGTCG	0.00137
ACCCTTGC	0.268
ACGAGTAA	0.244
CTATATTA	0.229
CTATTATA	0.0933
AGTGAAGC	0.054
TTAATTAA	0.198
TCGACAGA	-0.105
CCCCTGAA	0.356
AGGGTCGC	0.243
ATGCGCAT	0.368
ATGTATTA	-0.041
ATTCAGGC	0.106

Sequence	PBM E-score
CAGGTCCA	0.0188
AAAGTTGC	0.0327
GATACACC	0.0324
ACAGAGGC	-0.172
AATAATAG	0.0626
CGAACAAC	0.152
GAGTACTC	0.23
CTGAGAAC	0.0907
CGAAGACC	0.0649
ATACCTTC	-0.0248
GCTATCTA	-0.0754
TGCAGAAA	0.104
ATTCGTCG	-0.00164
CAATTTAC	0.12
GACAGTGA	0.0197
TCACTACA	0.24
ACAAGGAC	-0.0546
GTATCGAC	0.123
ATTAATCA	0.171
CATCTCAG	0.23
GATCTTCA	0.0364
ATACTGAT	0.225
CGTGTCCC	-0.104
CAGCCAGC	-0.115
GGCTGCCA	-0.173
ATATATGC	0.18

Sequence	PBM E-score
CCTCTTGA	0.0273
ATAAGAAC	0.36
CGAGGGTA	0.0487
GTCAAAAC	0.0485
ACTCAAGC	-0.148
AATTTCGA	0.0453
CATGCAAG	0.088
GATCCAAA	0.284
GTCACGGA	-0.00114
AAACCGCC	0.041
AAATTGCT	-0.0593
ACGGATTG	0.168
AACGGCAC	-0.244
CCGGGAAC	-0.00517
ATTTCCAC	0.255
ATTGCGTC	0.237
GGGCCCAA	0.244
ATTCGTTG	0.239
AATCGAAC	0.169
CGCTACAG	-0.103
GAGGGACA	0.0412
GACCCATA	0.118
AGAGATTC	0.0502
CACCTGAA	0.0424
GAGTATTA	0.00698
GATACTGA	0.0997

Sequence	PBM E-score
ATCCCCTA	0.0411
CCGCGCCC	-0.0342
ACAGGGTG	0.0367
CCCAGACG	-0.0304
ACCAACAA	0.245
ATTAAAAC	0.241
AACAGGCC	-0.202
GAAAGAAA	0.281
CACGCGAG	0.225
TACAAATA	0.0774
AATCGAGT	0.0016
GTAATCGA	0.154
ACTATTAA	0.175
CCGCTAAA	0.0162
ATAATCCA	0.128
ACTAAATG	-0.0439
GGCAGAAC	0.088
GGGAGGAC	0.0465
AGCAGGGG	-0.182
ACACAGGC	0.0691
AAATGCGG	0.0989
